# Source: the antibiotic and cytotoxicity screens of Wong et al. (2023)
# Screen size: about 39,000 compounds; about 1,500 (3.8%) were called active. Only a selection was taken, and actives are over-represented in it overall.
# System: HSkMC (human skeletal muscle cells)
# Assay: cytotoxicity call (relative viability < 0.9)
# Settings: 10 µM
row,Compound,cytotoxicity call
1,CC(C)NC(=O)N(C)C[C@H]1Oc2c(NC(=O)Nc3ccc4c(c3)OCO4)cccc2C(=O)N([C@H](C)CO)C[C@@H]1C,inactive
2,C[C@@H]1CN([C@H](C)CO)C(=O)Cc2cc(NC(=O)Cc3ccccc3)ccc2O[C@H]1CN(C)S(=O)(=O)c1cccs1,inactive
3,CC(C)(C)[S@@](=O)N1Cc2cc(C(=O)NCc3ccccc3F)nc(-c3cccc(-c4cccnc4)c3)c2[C@H]1CCO,inactive
4,C[C@H]1CN([C@@H](C)CO)C(=O)c2cc(NC(=O)Cc3cn(C)c4ccccc34)ccc2O[C@H]1CN(C)Cc1ccc(-c2ccccc2)cc1,inactive
5,C=CCOC(=O)[C@@H]1[C@H]2C(=O)O[C@H](c3ccccc3)[C@H](c3ccccc3)N2[C@H](c2ccc(OCCOC(=O)[C@H]3C[C@H]4C(=O)N5CCC[C@H]5C(=O)N4[C@H]3c3ccc(O)cc3)cc2)[C@@]12C(=O)Nc1ccc(I)cc12,inactive
6,O=C(CCCCCNC(=O)OCc1ccc(CO[C@@H]2C[C@H](c3ccc(C(F)(F)F)cc3)C=C(C(=O)N3CCN(Cc4ccc5c(c4)OCO5)CC3)O2)cc1)NO,inactive
7,COc1ccc(CN(C)C[C@@H]2Oc3ccc(NC(=O)C4CC4)cc3CC(=O)N([C@@H](C)CO)C[C@@H]2C)cc1,inactive
8,C[C@@H]1CCCCO[C@@H](CN(C)Cc2ccc3c(c2)OCO3)[C@@H](C)CN([C@H](C)CO)C(=O)c2cc(NS(=O)(=O)c3ccccc3)ccc2O1,inactive
9,CC(C)NC(=O)Nc1ccc2c(c1)C(=O)N([C@@H](C)CO)C[C@H](C)[C@@H](CN(C)Cc1ccc(Cl)c(Cl)c1)OCCCC[C@@H](C)O2,inactive
10,C[C@@H]1CN([C@@H](C)CO)C(=O)c2cc(NS(C)(=O)=O)ccc2O[C@@H]1CN(C)S(=O)(=O)c1ccc(Cl)cc1,inactive
11,COC(=O)C1=CO[C@@H](O[C@@H]2O[C@H](CO)[C@@H](O)[C@H](O)[C@H]2O)/C(=C\CO)[C@@H]1CC(=O)OCCc1ccc(O)cc1,inactive
12,C[C@@H]1CN([C@H](C)CO)C(=O)c2cc(NS(=O)(=O)c3ccccc3)ccc2O[C@@H](C)CCCCO[C@H]1CN(C)S(=O)(=O)c1ccc(Cl)cc1,active
13,Cc1ccc(S(=O)(=O)Nc2ccc3c(c2)C(=O)N([C@@H](C)CO)C[C@@H](C)[C@@H](CN(C)Cc2ccc(Oc4ccccc4)cc2)O3)cc1,active
14,C[C@@H]1CN([C@@H](C)CO)C(=O)c2cccc(NC(=O)Nc3ccc(C(F)(F)F)cc3)c2O[C@@H]1CN(C)Cc1ccc(Cl)c(Cl)c1,active
15,C[C@H](CO)N1C[C@H](C)[C@@H](CN(C)C)OCCCC[C@H](C)Oc2ccc(NC(=O)Nc3cccc4ccccc34)cc2C1=O,inactive
16,COc1ccc(NC(=O)Nc2ccc3c(c2)CC(=O)N([C@H](C)CO)C[C@H](C)[C@@H](CN(C)Cc2ccc(C(F)(F)F)cc2)O3)cc1,inactive
17,C[C@H](CO)N1C[C@H](C)[C@@H](CN(C)S(=O)(=O)c2ccc(Cl)cc2)Oc2ccc(NC(=O)Cn3cnnn3)cc2CC1=O,inactive
18,C[C@H]1CCCCO[C@H](CN(C)Cc2ccccc2)[C@@H](C)CN([C@@H](C)CO)C(=O)c2cc(NC(=O)Nc3ccc(F)cc3)ccc2O1,inactive
19,C[C@H](CO)N1C[C@H](C)[C@@H](CN(C)Cc2ccc(Oc3ccccc3)cc2)Oc2ccc(NC(=O)Nc3cccc4ccccc34)cc2C1=O,inactive
20,O=C1O[C@@H](c2ccccc2)[C@@H](c2ccccc2)N2[C@@H](c3ccc(OCCO)cc3)[C@]3(C(=O)Nc4ccccc43)[C@@H](C(=O)N3CCCCCCC3)[C@H]12,inactive
21,CCC(CCC(C)C1CCC2C3CC=C4CC(O)CCC4(C)C3CCC12C)C(C)C (stereo not drawn) [beta-SITOSTEROL ],inactive

row,Compound,cytotoxicity call
1,C[C@@H]1CCCCO[C@@H](CN(C)Cc2ccc(Cl)c(Cl)c2)[C@@H](C)CN([C@@H](C)CO)C(=O)c2cc(NS(=O)(=O)c3ccc(Cl)cc3)ccc2O1,active
2,CC(C)(Sc1cc(C(C)(C)C)c(O)c(C(C)(C)C)c1)Sc1cc(C(C)(C)C)c(OC(=O)CCC(=O)O)c(C(C)(C)C)c1,active
3,C[C@@H]1CN([C@H](C)CO)C(=O)c2cc(NS(=O)(=O)c3ccccc3)ccc2O[C@@H](C)CCCCO[C@@H]1CN(C)Cc1ccc(Cl)c(Cl)c1,active
4,C[C@@H](O)C#Cc1ccc2c(c1)O[C@H](CN(C)C(=O)C1CCCCC1)[C@@H](C)CN([C@@H](C)CO)S2(=O)=O,inactive
5,C[C@@H]1CCCCO[C@@H](CN(C)Cc2ccc3c(c2)OCO3)[C@H](C)CN([C@H](C)CO)C(=O)c2cc(NC(=O)Nc3cccc4ccccc34)ccc2O1,active
6,COc1ccc(NC(=O)Nc2cccc3c2O[C@@H](CN(C)Cc2ccc(C(F)(F)F)cc2)[C@H](C)CN([C@@H](C)CO)C3=O)cc1,inactive
7,C[C@@H]1CN([C@@H](C)CO)C(=O)c2c(c3ccccc3n2C)-c2ccccc2CO[C@H]1CN(C)C(=O)[C@H](C)c1ccccc1,inactive
8,C[C@H](CO)N1C[C@H](C)[C@H](CN(C)Cc2ccc(C(F)(F)F)cc2)Oc2ccc(NC(=O)Nc3ccccc3)cc2C1=O,inactive
9,C[C@H]1CCCCO[C@H](CN(C)Cc2ccncc2)[C@@H](C)CN([C@@H](C)CO)C(=O)c2cc(NS(=O)(=O)c3ccc(Cl)cc3)ccc2O1,inactive
10,Cc1noc(C)c1NC(=O)Nc1ccc2c(c1)CC(=O)N([C@H](C)CO)C[C@H](C)[C@H](CN(C)S(=O)(=O)c1ccccc1)O2,inactive
11,CCCN(C)C[C@H]1OCCCC[C@H](C)Oc2ccc(NC(=O)NC3CCCCC3)cc2C(=O)N([C@@H](C)CO)C[C@H]1C,inactive
12,C[C@H]1CN([C@@H](C)CO)C(=O)c2cc(NC(=O)Nc3ccc(F)cc3)ccc2O[C@@H]1CN(C)Cc1ccc(Cl)c(Cl)c1,inactive
13,C[C@H]1CCCCO[C@@H](CN(C)CC2CCCCC2)[C@@H](C)CN([C@@H](C)CO)C(=O)c2cc(NC(=O)Nc3ccc4c(c3)OCO4)ccc2O1,active
14,COc1ccc(N2C(=O)C[C@@H](c3ccc(Br)cc3)[C@H]2C(=O)Nc2cccc3cccnc23)cc1,inactive
15,O=C(N[C@H]1CC[C@@H](CCNS(=O)(=O)c2ccc(F)cc2)O[C@H]1CO)C1CC1,inactive
16,CN(C)CCc1cc(Br)c(OCCCNC(=O)/C=C/c2cc(Br)c(OCCN3CCCCC3)c(Br)c2)c(Br)c1,inactive
17,C[C@@H]1CCCCO[C@@H](CN(C)C(=O)Nc2ccc(C(F)(F)F)cc2)[C@H](C)CN([C@@H](C)CO)C(=O)c2cc(NS(=O)(=O)c3ccc(Cl)cc3)ccc2O1,inactive
18,COc1ccc(NC(=O)Nc2ccc3c(c2)C(=O)N([C@@H](C)CO)C[C@@H](C)[C@@H](CN(C)C(=O)Nc2ccc4c(c2)OCO4)OCCCC[C@@H](C)O3)cc1,inactive
19,C[C@@H]1CN([C@@H](C)CO)C(=O)c2cc(C#Cc3ccncc3)cnc2O[C@H]1CN(C)C(=O)c1ccccc1F,inactive
20,CC(C)(C)S(=O)N1Cc2cc(C(=O)N[C@@H]3CCN(Cc4ccccc4)C3)nc(-c3cccc(C#CCC4CCCC4)c3)c2[C@@H]1CCO (stereo partly drawn),inactive
